The list is not random: actives were taken first. Their share in the collection is about 5.8%.
MCF10A rereplic: DNA re-replication induction in MCF 10a cells. hit rate 2.9% among 350,000. AID 624296. MCF 10A DNA re-replication, Hoechst nuclear intensity, 48 h. Potency, µM (titrated, usually from 46.1 µM), usual class: activators; further: nearly all actives have a fitted effect of over 50% in size
KB-3-1 cytotox: KB-3-1 parental cell cytotoxicity; KB-3-1 viability, CellTiter-Glo ATP luminescence, 72 h; Potency, µM (titrated, usually from 46.1 µM), actives largely listed as cytotoxic; hit rate 1.4% among 400,000; further: nearly all actives have a fitted effect of over 60% in size
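Screening of KB-3-1 cells (DMEM, 10% FBS, phenol-red free) ran from lowest to highest compound concentration; after 72 h at 37 °C viability was read luminescently and curves fitted.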
12-LOX inh: blocks human arachidonate 12S-lipoxygenase; purified 12hLO, xylenol orange hydroperoxide absorbance; Potency, µM (series often up to 108 µM), actives largely listed as inhibitors; hit rate 1.1% among 580,000; AID 1671190
Target sequence (P18054 whole entry, looked up): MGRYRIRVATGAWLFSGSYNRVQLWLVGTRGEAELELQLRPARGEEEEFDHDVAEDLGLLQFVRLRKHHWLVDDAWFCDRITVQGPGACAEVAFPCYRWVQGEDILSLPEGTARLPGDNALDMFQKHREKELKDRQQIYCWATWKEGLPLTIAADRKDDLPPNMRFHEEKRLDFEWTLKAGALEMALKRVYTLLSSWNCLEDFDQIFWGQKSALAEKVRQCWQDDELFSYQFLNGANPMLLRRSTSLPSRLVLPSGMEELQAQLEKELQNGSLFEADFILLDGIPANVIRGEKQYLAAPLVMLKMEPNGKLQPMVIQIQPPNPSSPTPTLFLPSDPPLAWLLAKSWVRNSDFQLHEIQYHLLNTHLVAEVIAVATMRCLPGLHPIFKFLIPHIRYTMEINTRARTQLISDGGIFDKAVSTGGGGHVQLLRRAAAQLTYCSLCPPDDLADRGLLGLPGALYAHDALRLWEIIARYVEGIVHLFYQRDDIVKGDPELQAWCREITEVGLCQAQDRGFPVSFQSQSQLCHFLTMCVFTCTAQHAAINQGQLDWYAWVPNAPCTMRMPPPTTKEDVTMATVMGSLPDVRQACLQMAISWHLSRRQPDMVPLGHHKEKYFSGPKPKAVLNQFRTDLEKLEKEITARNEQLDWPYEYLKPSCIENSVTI
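Purified human 12hLO at 150 nM in 25 mM Hepes, 0.01% Triton X-100, pH 7.0, preincubated 15 min at room temperature with compound. Reaction started with 40 uM arachidonic acid, 30 min at room temperature. Hydroperoxide measured by Fe-xylenol orange, 573/405 nm absorbance ratio.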
PINK1 modulator: PINK1 expression modulation | PINK1 immunofluorescence, high-content cytometry, 24 h | Potency, µM (highest dose often 76.6 µM), hits mostly activators | hit rate 0.2% among 410,000 | AID 624263; active means well fitted activation curve with a large enough effect; inconclusive means small, poorly fitted or top-dose-only effect; cell line not stated here; further: nearly all actives have a fitted effect of over 65% in size
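Fluorescence from anti-PINK1 antibody, together with nuclear and cell stains, was scanned on a laser-scanning cytometer. Before staining, stable-line cells were incubated 24 hours with compounds at 5 concentrations; primary antibody 12 h at 10 degrees C.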
SW480 rereplic: inducers of DNA re-replication in SW480 colon cancer cells; hit rate 1.8% among 340,000; SW480 DNA re-replication, Hoechst DNA content imaging, 48 h; Potency, µM (highest dose often 46.1 µM), most hits filed as activators; further: nearly all actives have a fitted effect of over 55% in size
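Image-based DNA-content assay: after two days of treatment, nuclei were labelled with the DNA dye Hoechst and imaged, and hits were compounds raising the count of nuclei showing high fluorescence intensity.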
KB-V1 MDR tox: KB-V1 MDR subline cytotoxicity; hit rate 3.4% among 400,000; KB-V1 MDR cells viability, CellTiter-Glo, 72 h; AID 1347076; Potency, µM (top dose mostly 46.1 µM), actives largely listed as cytotoxic; further: nearly all actives have a fitted effect of over 60% in size
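In this primary screen, KB-V1 cells overexpressing P-gp are incubated with library compounds (lowest to highest concentration) for 72 h at 37 degrees C before a luminescent ATP viability read.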
Of the large screens only hits and unclear results are named; the others gave an inactive call; ! = repeats disagree. Unless noted, the call rests on the fitted dose curve; in most records, active means well fitted curve in the direction sought with a large enough effect; inconclusive means small, poorly fitted or top-dose-only effect, or another doubt; inactive means no such curve, though single readings can be large; an effect the other way counts as inactive or inconclusive.

Cn1nc(C2CCCCC2)cc1[C@H]1CN2CC[C@H]1C[C@@H]2CNC(=O)NCc1ccccc1	none (no result: MCF10A rereplic, KB-3-1 cytotox, PINK1 modulator, SW480 rereplic, KB-V1 MDR tox)
COc1ccc(-n2c(/C=C3\C(=O)Nc4ccccc43)nc3ccccc3c2=O)cc1	12-LOX inh inconclusive
COc1cc2c(cc1Oc1cccc(N(C)C)c1)NC(=O)C21CCN(Cc2ccccc2)CC1	12-LOX inh 89µM (no result: MCF10A rereplic, KB-3-1 cytotox, PINK1 modulator, SW480 rereplic, KB-V1 MDR tox)
Clc1ccc(C2NCc3ccccc3-n3cccc32)cc1 (configuration not stated)	none (no result: MCF10A rereplic, KB-3-1 cytotox, PINK1 modulator, SW480 rereplic, KB-V1 MDR tox)
CCOC(=O)[C@]12Cc3cc(Cl)ccc3[C@H]1N(C(C)C)C(=O)c1ccccc12	KB-3-1 cytotox 2.59µM, 12-LOX inh inconclusive, KB-V1 MDR tox 5.17µM (no result: MCF10A rereplic, SW480 rereplic)
c1ccc(CN2CCC3(CC(c4cccnc4)=NO3)C2)nc1 (configuration not stated)	none (no result: MCF10A rereplic, KB-3-1 cytotox, PINK1 modulator, SW480 rereplic, KB-V1 MDR tox)
O=c1[nH]c(=S)n(CCC2=CCCCC2)c(O)c1/C=N/N1CCOCC1	MCF10A rereplic 18.4µM, 12-LOX inh inconclusive, SW480 rereplic inconclusive
Cc1oc(-c2cccs2)nc1CSCC(=O)N1CCC2(CC1)OCCO2	KB-V1 MDR tox 10.3µM
CCOP(=O)(Nc1ccc2c(c1)C(=NNC(N)=S)c1ccccc1-2)OCC	KB-3-1 cytotox inconclusive, 12-LOX inh 22µM
O=[N+]([O-])c1ccc(N2CCCCCC2)c2nonc12	MCF10A rereplic inconclusive, KB-3-1 cytotox inconclusive, 12-LOX inh inconclusive, PINK1 modulator 39.8µM, KB-V1 MDR tox inconclusive
CC(C)N1CC=C(c2c[nH]c3ccccc23)CC1	KB-3-1 cytotox 2.06µM
CS(=O)(=O)NC[C@H]1C[C@@H]2CCN1C[C@@H]2CN1CCCCC1	none (no result: MCF10A rereplic, KB-3-1 cytotox, PINK1 modulator, SW480 rereplic, KB-V1 MDR tox)
COC(=O)c1c(C)n(Cc2ccc3c(c2)OCO3)c2ccc(O)cc12	12-LOX inh 12.6µM
C[C@H]1CCC/C=C/[C@@H]2C[C@H](O)C[C@H]2[C@@H](O)/C=C/C(=O)O1	KB-3-1 cytotox 0.18µM, SW480 rereplic inconclusive, KB-V1 MDR tox 0.18µM
FC(F)(F)c1cccc(-n2nnnc2C2(N3CCCCC3)CCCCC2)c1	none (no result: MCF10A rereplic, KB-3-1 cytotox, PINK1 modulator, SW480 rereplic, KB-V1 MDR tox)
O=c1cc(-c2ccc(O)c(O)c2)oc2cc(O)cc(O)c12	12-LOX inh 10µM!
O=C(NC[C@H]1C[C@@H]2CCN1C[C@@H]2CN1CCN(c2ccccc2)CC1)Nc1ccsc1	none (no result: MCF10A rereplic, KB-3-1 cytotox, PINK1 modulator, SW480 rereplic, KB-V1 MDR tox)
CC1=C(C(=O)O)N2C(=O)C(NC(=O)CCCC(=O)O)C2SC1 (configuration not stated)	12-LOX inh 28µM
O=C(CSC1c2ccccc2-c2ccccc21)N/N=C/c1ccccc1O	MCF10A rereplic 2.1µM, KB-3-1 cytotox inconclusive, SW480 rereplic inconclusive, KB-V1 MDR tox 5.2µM
CC(=O)OC1CCC2(C)C3CCC4(C)C(=O)CCC4C3CC[C@H]2C1 (some centres not stated)	none (no result: MCF10A rereplic, KB-3-1 cytotox, PINK1 modulator, SW480 rereplic, KB-V1 MDR tox)
COCC(=O)NC[C@H]1C[C@@H]2CCN1C[C@@H]2CN1CCc2ccccc2C1	none (no result: MCF10A rereplic, KB-3-1 cytotox, PINK1 modulator, SW480 rereplic, KB-V1 MDR tox)
O=c1[nH]c(=O)n(CCC2=CCCCC2)c(O)c1/C=N/N1CCOCC1	none
O=[S+]1([O-])NCC2(CCN(Cc3ccoc3)C2)Oc2ncccc21 (configuration not stated)	none (no result: MCF10A rereplic, KB-3-1 cytotox, PINK1 modulator, SW480 rereplic, KB-V1 MDR tox)
COc1ccc(CCN(C)Cc2cc(C(C)(C)C)c(O)c(C(C)(C)C)c2)cc1OC	12-LOX inh 7.94µM (no result: MCF10A rereplic, KB-3-1 cytotox, PINK1 modulator, SW480 rereplic, KB-V1 MDR tox)
Cc1nn(-c2cccc(Cl)c2)c2c1C(c1ccsc1)SCC(=O)N2 (configuration not stated)	none (no result: MCF10A rereplic, KB-3-1 cytotox, PINK1 modulator, SW480 rereplic, KB-V1 MDR tox)
Cn1cccc1CN1CCN(C(=O)COc2ccccc2)CC1	12-LOX inh inconclusive
O=[N+]([O-])c1ccc(Sc2nc3ccccc3o2)c([N+](=O)[O-])c1	MCF10A rereplic 12µM, SW480 rereplic 4.1µM, KB-V1 MDR tox inconclusive
CC(C)(C)c1cc2c(c(C(C)(C)C)c1)Oc1cc(C#N)c(C#N)cc1O2	none (no result: MCF10A rereplic, KB-3-1 cytotox, PINK1 modulator, SW480 rereplic, KB-V1 MDR tox)
CCC(CC)N1CCN(Cc2nc3ccccc3c(=O)n2-c2ccc(F)cc2)CC1	MCF10A rereplic 0.58µM, KB-V1 MDR tox inconclusive
Cc1c(C(=O)Cn2cnc3ccccc32)c2ccccc2n1C	none (no result: MCF10A rereplic, KB-3-1 cytotox, PINK1 modulator, SW480 rereplic, KB-V1 MDR tox)
CN1Cc2cnnn2-c2ccccc2C1C#N (configuration not stated)	MCF10A rereplic inconclusive, KB-3-1 cytotox inconclusive, SW480 rereplic inconclusive
O=C(Nc1cc[c]([Sb](=[O])([OH])[OH])cc1)c1ccccc1	none (no result: MCF10A rereplic, 12-LOX inh, SW480 rereplic)
